An excerpt weighted towards active compounds, which were near 9.2% of everything screened.
FLuc modulator: qHTS profiling assay for firefly luciferase inhibitor/activator using purifed enzyme and Km concentrations of substrates (counterscreen for miR-21 project); 360,000 compounds, 6.9% hits; Potency, µM (series often up to 57.5 µM), for inactives: top-dose activity change, negative = inhibition, actives largely listed as inhibitors; purified FLuc, Km substrates, luminescence inhibition; Luciferin 4-monooxygenase (Photinus pyralis), P08659;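 further: plate controls were vehicle for no effect and reference inhibitor for full effect; nearly all actives have a fitted effect of over 55% in size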
Target sequence (P08659 whole entry, looked up): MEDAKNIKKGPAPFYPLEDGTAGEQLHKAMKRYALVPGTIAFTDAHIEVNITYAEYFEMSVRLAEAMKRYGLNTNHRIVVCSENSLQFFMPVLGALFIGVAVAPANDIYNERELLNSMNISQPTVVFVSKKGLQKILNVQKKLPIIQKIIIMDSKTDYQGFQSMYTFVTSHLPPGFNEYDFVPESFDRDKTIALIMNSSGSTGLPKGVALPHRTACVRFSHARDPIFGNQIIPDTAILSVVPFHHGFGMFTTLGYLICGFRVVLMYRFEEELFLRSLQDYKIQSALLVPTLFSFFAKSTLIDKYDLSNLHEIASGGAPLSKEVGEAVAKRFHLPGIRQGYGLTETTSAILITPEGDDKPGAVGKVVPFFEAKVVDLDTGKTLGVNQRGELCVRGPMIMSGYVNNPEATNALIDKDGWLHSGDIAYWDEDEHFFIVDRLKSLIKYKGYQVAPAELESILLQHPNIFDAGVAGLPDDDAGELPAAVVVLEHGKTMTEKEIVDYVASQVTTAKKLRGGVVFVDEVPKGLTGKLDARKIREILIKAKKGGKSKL
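Purified P. pyralis luciferase, 10 nM final, with Km-level 10 uM D-luciferin and 10 uM ATP in 50 mM Tris acetate pH 7.5, 10 mM Mg acetate, 0.01% Tween-20, 0.05% BSA; 6-point qHTS titration about 60 µM downward; luminescence read.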
Rab9 prom act: qHTS Assay for Rab9 Promoter Activators; Huh7 Rab9 promoter-luciferase reporter, luminescence, 24 h; Potency, µM (highest dose often 9.22 µM), without a hit: at the highest dose activation, negative = inhibition, most hits filed as activators; 320,000 compounds, 2.8% hits; AID 485297, 2010; further: % of control where 0% means no effect; nearly all actives have a fitted effect of over 60% in size
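Rab9 promoter-driven luciferase in stably transfected Huh7 cells; 1500 cells/well rested 2 h, exposed to compound in DMSO for 24 h at 37 °C, 5% CO2. Luminescence read 10 min after adding luciferase reagent at ambient temperature.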
SMN2 splice enh: qHTS Assay for Enhancers of SMN2 Splice Variant Expression; Potency, µM (highest dose often 46.1 µM), without a hit: at the highest dose activity change, positive = activation, hits mostly activators; 210,000 compounds, 2.8% hits; HEK293 SMN2-luciferase splicing reporter, luminescence, 30-36 h; further: % of control where 0% means no effect; nearly all actives have a fitted effect of over 55% in size
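HEK293 cells carry an SMN2 minigene-luciferase reporter in which exon 7 inclusion puts luciferase in frame. Cells were seeded at 2000 cells/well, attached for 10-12 hours, then exposed to compounds for 30-36 hours at 37C before ONE-Glo luminescence.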
ELG1 genotox: qHTS screen for small molecules that induce genotoxicity in human embryonic kidney (HEK293T) cells expressing luciferase-tagged ELG1. HEK293T ELG1-luciferase reporter, luminescence, 16 h. Potency, µM (highest dose often 46 µM), inactives show at the highest dose activity change, positive = activation, hits mostly activators. 330,000 compounds, 1.3% hits. AID 504466, 2011; further: % of control where 0% means no effect; nearly all actives have a fitted effect of over 60% in size
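DMSO vehicle served as control against compound-treated ELG1-luciferase HEK293T cells; exposure lasted 16 hr at 37 °C and 5% CO2, followed by ONE-Glo luminescence detection after 30 min.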
NPC1 prom act: qHTS Assay for NPC1 Promoter Activators; Huh7 NPC1 promoter luciferase reporter, 24 h; Potency, µM (doses to about 9.22 µM), for inactives: at the highest dose activation, most hits filed as activators; 320,000 compounds, 2.4% hits; further: % of control where 0% means no effect; nearly all actives have a fitted effect of over 60% in size
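In 1536-well qHTS, Huh7 cells harboring an NPC1 promoter–luciferase construct received compound for 24 h; activation was quantified by luminescence following luciferase reagent addition.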
ELG1 repair inh: qHTS screen for small molecules that inhibit ELG1-dependent DNA repair in human embryonic kidney (HEK293T) cells expressing luciferase-tagged ELG1; HEK293T ELG1-luciferase reporter, luminescence, 16 h; DNA damage induced by 5-fluorouridine; Potency, µM (titrated, usually from 46.1 µM), for inactives: at the top dose activity change, negative = inhibition, actives largely listed as inhibitors; 330,000 compounds, 2.3% hits; AID 504467, 2011; further: on the % scale 0 is the no-effect control and ±100 the full control effect; nearly all actives have a fitted effect of over 55% in size
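Quantitative HTS, concentration-response format. 2,000 cells/well co-treated with 5-fluorouridine and compound, 16 hr in 5% CO2 at 37 °C; ONE-Glo luminescence read after 30 min.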
* hit, by the source's call; ? = inconclusive; · = no result shown; [ ] = another dose, or the depositor's remark. The call rests on the fitted dose curve; in most records, active means well fitted curve in the direction sought with a large enough effect; inconclusive means small, poorly fitted or top-dose-only effect, or another doubt; inactive means no such curve, though single readings can be large; an effect the other way counts as inactive or inconclusive. Potency means the concentration at half of the fitted maximal effect.

SMILES	FLuc modulator	Rab9 prom act	SMN2 splice enh	ELG1 genotox	NPC1 prom act	ELG1 repair inh
Cc1ccc(NC(=O)c2c(C)nc3sc(C(=O)Nc4ccc(F)cc4)c(N)c3c2-c2ccccc2Cl)c(C)c1	1%	·	4%	·	·	·
Cc1cc(C(=O)CSc2nnnn2C)c(C)n1-c1cccc(F)c1	7.6µM*	1.3µM*	13µM*	?	4µM*	?
COc1cccc(-c2nc(-c3ccccc3)no2)c1	?	?	11µM*	?	?	?
CNc1ncc(C(=O)c2ccccc2)s1	?	?	17%	?	?	?
O=C(O)c1cccc(-c2nc(-c3ccccc3C(F)(F)F)no2)c1	0.17µM*	·	·	·	·	·
CCc1nnc2c(N3CCN(c4cccc(C)c4)C(C)C3)nc3ccccc3n12 (centres undefined)	3%	·	·	·	·	·
COC(=O)c1ccc(C)c(NC(=O)COC(=O)C2CC3CCCC(C2)C3=O)c1 (centres undefined)	-5%	-1%	·	-3%	0%	5%
Cc1ccc(-c2noc(-c3ccoc3C)n2)cc1	3µM*	-6%	?	15µM*	?	?
C1CCOC1	·	·	-2%	·	·	·
Cc1cc(/C=C2\SC(=S)NC2=O)c(C)n1C	27µM*	-7%	11%	11%	3%	16%
Nc1cc(C(=O)OCC(=O)N2CCOCC2)ccc1Cl	?	?	·	?	21%	?
CCC(C(=O)OCC(=O)Nc1ccc(F)cc1)c1ccccc1 (centres undefined)	4%	3%	·	-5%	-4%	-3%
CC(=O)Nc1ccc2nc(-c3cccs3)[nH]c2c1	12µM*	2.5µM*	?	?	?	?
CCOC(=O)C1CCN(C2=NC(=O)/C(=C/c3ccc(OC)c(OC)c3)S2)CC1	?	-6%	·	1%	-2%	-5%
O=C(NCc1ccco1)c1ccccc1	0%	0%	·	-5%	0%	-7%
CCn1ccnc1CN1CCc2c([nH]c3ccccc23)C1CC(C)C (centres undefined)	-6%	0%	·	-6%	0%	23µM*
CCCC(=O)C1=C(O)C(c2cccc(Oc3ccccc3)c2)CCC1=O (centres undefined)	?	-1%	-25%	-5%	-6%	18µM*
CCn1cc([N+](=O)[O-])c(C(=O)NCc2ccc3c(c2)OCO3)n1	3%	-1%	·	-1%	2%	3%
COc1ccc(-c2[nH]ncc2/C=C(/C#N)C(=O)NC2CCCCCC2)cc1	-1%	-6%	-14%	-8%	-11%	18µM*
COC(=O)c1sc(NC(=O)/C=C/c2ccccc2Cl)nc1C	-11%	-8%	?	-16%	9%	21%
O=C(NC1CCCC1)c1ccccc1-c1nc2ccccc2[nH]1	0%	1%	11µM*	-1%	-1%	-7%
COc1ccc(/C=N/Nc2ccccn2)cc1OC	7.6µM*	?	·	?	?	?
O=C(N/N=C/c1cc(Br)c(O)c(Br)c1)c1cccc(C(F)(F)F)c1	?	-3%	-23%	2%	1%	-1%
CNc1nnc(-c2ccc(N(C)C)cc2)s1	2.1µM*	0.45µM*	2.8µM*	?	0.56µM*	?
COc1ccccc1NC(=O)C1=C(C)Nc2ncnn2C1c1cccn1C (centres undefined)	-1%	·	·	·	·	·

Screening data from PubChem BioAssay.
